From PubChem BioAssay
TMEM16A inh = mouse TMEM16A channel inhibition, primary screen; HEK293 TMEM16A/YFP iodide influx fluorescence, ionomycin; normalized B-score (activity score, 25-100; higher = stronger inhibition) at 10 µM; 310,000 tested, 1.2% active; Q8BHY3; AID 588511;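 active = ratio plate-corrected score three or more library SD toward inhibition, starting fluorescence score within five deviations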;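 note: score derived from kinetic fluorescence span divided by baseline fluorescence per well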
CHT block = human CHT choline transport inhibition; Q9GZV3; CHT-expressing cells, membrane potential dye, choline response; stronger effect = lower value; B-score at 10 µM; 310,000 tested, 0.86% active; AID 488975;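 active = B-score over 3 SD under the library average, and starting fluorescence ratio not unusually high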;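 note: choline stimulus applied at its EC90 after an EC20 pre-addition; B-score computed on integrated fluorescence ratio after choline addition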
CHT allo act = human CHT allosteric activation; B-score at 10 µM; CHT-expressing cells, membrane potential dye, choline EC20; stronger effect = higher value; LV-AA mutant CHT in HEK293 cells; 310,000 tested, 0.49% active;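 active = initial fluorescence not abnormally high and integrated response B-score, plate-corrected, over 3 SD above library mean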
ANO1 activ = activators or potentiators of mouse TMEM16A chloride channel. B-score at 10 µM. HEK293 TMEM16A/YFP-H148Q/I152L, iodide quench fluorescence; stronger effect = lower value. 340,000 tested, 0.3% active. Q8BHY3;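 active = fluorescence-ratio B-score plate-corrected deviation score at least 3 library SD below zero, with starting fluorescence score within 5 deviations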;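 note: channel opened by trigger with iodide after compound preincubation; score built on the fluorescence ratio of max minus min over baseline; more negative score means more quench and so TMEM16A activation or potentiation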
TMEM16A reconf = re-confirmation of mouse TMEM16A chloride channel inhibitors | shares compounds with TMEM16A inh | inhibition, % at 10 µM | 2,300 tested, 39% active | HEK293 TMEM16A/YFP-H148Q, iodide quench fluorescence; ionomycin added to raise cell calcium;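 active = mean duplicate percent inhibition, scaled so buffer wells are 0 and the reference blocker 100, over three buffer SD above buffer mean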
HEK293 Ca mobil = counter-screen for TMEM16A inhibitors: effect on calcium mobilization | shares compounds with TMEM16A inh | TMEM16A/YFP HEK293, Fluo4 calcium mobilization | calcium response (% of ionomycin), % at 10 µM | 2,300 tested, 2% active;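 active = duplicate-averaged calcium signal over 20% of the ionomycin maximum, relative to buffer baseline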;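 note: each well's signal is peak minus trough fluorescence divided by its pre-addition baseline; 0% = buffer wells and 100% = ionomycin wells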
Parental YFP cnt = acts in parental YFP-HEK293 cells lacking TMEM16A, counter-screen | shares compounds with TMEM16A inh | iodide YFP quench, ionomycin | YFP ratio F(max-min)/F0 at 10 µM | 2,300 tested, under 10 active;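 active = yellow fluorescent protein signal ratio exceeding the buffer control mean by over 5 SD of those controls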;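 note: ratio is mean of duplicate wells from kinetic YFP trace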
ClC-1 rat inh = rat ClC-1 inhibition, TMEM16A specificity screen | shares compounds with TMEM16A inh | CHO ClC-1-YFP, iodide influx fluorescence quench; iodide control reads 0, buffer control 100 | ratio percent, % at 10 µM | 2,300 tested, under 10 active;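 active = duplicate-mean ratio percent above the mean of iodide-only control wells, which defines zero, plus 5 of their SD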;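 note: higher percent means stronger block of ClC-1 iodide influx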
Target sequence (P35524 whole entry, looked up): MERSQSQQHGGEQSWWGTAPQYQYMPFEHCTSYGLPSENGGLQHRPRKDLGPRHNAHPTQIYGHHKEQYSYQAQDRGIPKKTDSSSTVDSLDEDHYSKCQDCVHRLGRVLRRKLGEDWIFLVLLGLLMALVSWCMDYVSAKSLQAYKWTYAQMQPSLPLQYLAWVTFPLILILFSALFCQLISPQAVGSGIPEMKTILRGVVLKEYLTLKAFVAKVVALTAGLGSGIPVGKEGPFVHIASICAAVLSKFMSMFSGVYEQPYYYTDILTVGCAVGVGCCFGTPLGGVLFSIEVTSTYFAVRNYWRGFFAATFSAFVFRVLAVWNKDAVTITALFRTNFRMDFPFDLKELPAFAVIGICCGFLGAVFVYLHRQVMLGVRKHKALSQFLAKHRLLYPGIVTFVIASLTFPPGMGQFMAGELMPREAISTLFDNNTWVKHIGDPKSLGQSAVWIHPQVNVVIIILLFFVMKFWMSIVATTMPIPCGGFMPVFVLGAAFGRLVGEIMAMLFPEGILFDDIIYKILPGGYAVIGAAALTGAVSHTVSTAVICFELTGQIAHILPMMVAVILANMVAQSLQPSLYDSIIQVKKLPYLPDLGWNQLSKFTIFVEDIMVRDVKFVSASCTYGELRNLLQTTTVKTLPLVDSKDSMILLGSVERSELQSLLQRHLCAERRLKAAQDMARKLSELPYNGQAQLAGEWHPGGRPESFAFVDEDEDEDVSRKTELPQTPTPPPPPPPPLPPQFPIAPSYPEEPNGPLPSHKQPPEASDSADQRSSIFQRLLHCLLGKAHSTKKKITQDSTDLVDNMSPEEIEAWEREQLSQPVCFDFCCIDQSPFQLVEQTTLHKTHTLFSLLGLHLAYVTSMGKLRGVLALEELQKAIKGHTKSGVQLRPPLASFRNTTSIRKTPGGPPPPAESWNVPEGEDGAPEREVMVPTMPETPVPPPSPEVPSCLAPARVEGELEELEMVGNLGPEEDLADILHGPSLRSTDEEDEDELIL
An asterisk follows results filed as active; i = inactive; nt = not tested or not shown; ! = not active in a repeat. Most compounds without a hit are left out; they make up all but 2.3% or so of the library.

SMILES	TMEM16A inh	CHT block	CHT allo act	ANO1 activ	TMEM16A reconf	HEK293 Ca mobil	Parental YFP cnt	ClC-1 rat inh
COc1cc(C(=O)NNC(=O)c2ccccc2OCc2c(C)noc2C)cc(OC)c1OC	nt	nt	nt	i	nt	nt	nt	nt
COC(=O)c1scc(C#N)c1N/N=C(\C#N)S(=O)(=O)c1ccc(Cl)cc1	25*	i	i	i	i	i	-1	-24
CCS(=O)c1ccccc1C(=O)OCC(=O)Nc1ccc2ccccc2c1 (stereo not given)	nt	nt	nt	i	nt	nt	nt	nt
N#CCCN1CCN(C(=S)c2ccc(-c3cc(Cl)ccc3Cl)o2)CC1	i	i	i	i	nt	nt	nt	nt
CC(OC(=O)c1ccc(O)cc1)C(=O)Nc1cc(C(F)(F)F)ccc1Cl (stereo not given)	25*	i	i	i	58%*	i	-0.94	-18
CSc1ccccc1OCc1cc(C(=O)N2CCC(c3ccncc3)CC2)no1	100*	i	i	i	i	i	-1.2	-20
COCCNC(=O)Cn1nc(-c2ccccc2F)ccc1=O	nt	nt	nt	i	nt	nt	nt	nt
C/C(N)=C(/C#N)C(=O)COC(=O)C1CCC(C(C)(C)C)CC1 (stereo not given)	25*	i	i	i	28%*	i	-1	-41
C1CCC(C(CC2CCCCN2)C2CCCCC2)CC1 (stereo not given)	25*!	i	i	i	i	i	-1.1	-10
c1ccc(-c2csc(N3CCOCC3)n2)cc1	i	i	i	i	nt	nt	nt	nt
Cc1cccn2c(=O)c3cc(C(=O)NC4CCCCCC4)sc3nc12	i	i	i	i	nt	nt	nt	nt
COc1cc(S(=O)(=O)N2CCN(c3ccccn3)CC2)ccc1Br	i	i	i	i	nt	nt	nt	nt
O=C(Nn1c(C2CCCCC2)nc2ccccc2c1=O)c1ccc(Cl)c([N+](=O)[O-])c1	25*	i	i	i	22%*	i	-1.1	-9
COCCn1c(-c2ccc(Br)cc2)csc1=Nc1cccnc1	25*	i	i	i	34%*	i	-1	-20
COc1cc(C2C(C#N)=C(N)N(N(C)C)C3=C2C(=O)CC(C)(C)C3)cc(OC)c1OC (stereo not given)	i	i	i	i	nt	nt	nt	nt
Oc1c(C=Nc2cccnc2)sc2ccccc12	i	i	i	i	i	i	-1	-5
CC(C)(C)OC(=O)N(Cc1ccccc1)Cc1ccccc1OCc1ccc(NC(=O)C2CCC2)cc1	nt	nt	nt	i	nt	nt	nt	nt
Cc1ccc(S(=O)(=O)N2[C@@H](c3ccccc3)C(C(=O)O)=CC[C@H]2c2ccc(Cl)cc2)cc1	i	i	i	i	nt	nt	nt	nt
CCC1(CC)NC(=O)N(CC(=O)Nc2ccc(C)cc2C)C1=O	nt	nt	nt	i	nt	nt	nt	nt
NS(=O)(=O)c1ccc(NC=C2C(=O)OC3(CCCCC3)OC2=O)cc1	i	i	i	i	nt	nt	nt	nt
COc1cc(-c2nc(S(=O)(=O)c3ccccc3)c(N3CCOCC3)o2)cc(OC)c1OC	100*	i	i	i	i	i	-1	-7
O=C(NC1CCCCC1)C1CCCN1S(=O)(=O)c1cccc2nsnc12 (stereo not given)	100*	i	i	i	i	i	-1.1	-6
Cc1nc2ccc(NC(=O)/C=C/C(=O)O)cc2nc1C	i	i	i	i	nt	nt	nt	nt
COCCN(C(=O)COC(=O)CSc1ccc(Cl)cc1)c1c(N)n(CC(C)C)c(=O)[nH]c1=O	nt	nt	nt	i	nt	nt	nt	nt
CC(Oc1ccc(Br)cc1)c1nc2c3ccccc3nc(=S)n2[nH]1 (stereo not given)	25*	i	i	i	33%*	i	-0.71	-9
SMILES	TMEM16A inh	CHT block	CHT allo act	ANO1 activ	TMEM16A reconf	HEK293 Ca mobil	Parental YFP cnt	ClC-1 rat inh
COc1cccc(CNS(=O)(=O)c2cc3c4c(c2)CCN4C(=O)CC3)c1	i	i	i	i	nt	nt	nt	nt
O=C(NCC(c1ccco1)N1CCc2ccccc21)c1ccc([N+](=O)[O-])cc1 (stereo not given)	i	i	i	i	nt	nt	nt	nt
O=C(c1ccco1)N1CCN(C(=O)C2CCN(S(=O)(=O)c3cccc4nsnc34)CC2)CC1	100*	i	i	i	i	i	-1.1	-12
CC(NC(=O)Oc1cccc2ccccc12)c1ccccc1 (stereo not given)	nt	nt	nt	i	nt	nt	nt	nt
CCc1nn(C(C)C(=O)NCCN2CCN(c3cccc(C)c3C)CC2)c(=O)c2cc3occc3n12 (stereo not given)	i	i	i	i	i	i	-1	2
O=C(NC1=NCCS1)c1ccc(Cl)c(S(=O)(=O)N2CCCC2)c1	25*	i	i	i	i	i	-0.98	-6
Cc1ccnc(NC(=S)N2CCN(c3cccc(C(F)(F)F)c3)CC2)c1	25*	i	i	i	18%*	i	-1.1	-12
CCC1CCCCN1C(=O)CCNC(=O)Cn1cnc2ccccc2c1=O (stereo not given)	i	i	i	i	nt	nt	nt	nt
CCc1cc(C(=O)NNC(=S)NCc2ccccc2)cs1	i	i	i	i	nt	nt	nt	nt
COc1cc(C(=O)NCCOc2ccccc2)c(Br)c(OC)c1OC	25*	i	i	i	i	i	-0.9	-10
O=C1c2c(Cl)c(Cl)c(Cl)c(Cl)c2C(=O)N1c1nccs1	nt	nt	nt	i	nt	nt	nt	nt
CCOc1ccc(Br)cc1S(=O)(=O)N1CCC(C(N)=O)CC1	i	i	i	i	nt	nt	nt	nt
COc1ccc(OC)c(NC(=O)CSc2nc(=O)n(CCN3CCOCC3)c3c2CCCC3)c1	i	i	i	i	nt	nt	nt	nt
CCCCc1nc2cc(C(=O)N3CCCC3)ccc2o1	i	i	i	i	nt	nt	nt	nt
Cc1cccc2sc(NNC(=O)c3ccc(S(=O)(=O)N4CC(C)CC(C)C4)cc3)nc12 (stereo not given)	25*	i	i	i	26%*	i	-0.97	-9
CN(c1ccccc1)c1ncnc2c1ncn2C	nt	nt	nt	i	nt	nt	nt	nt
O=c1cc(C(F)(F)F)[nH]c2c(OC(F)(F)F)cccc12	100*	i	i	i	28%*	i	-1.1	-16
CN(Cc1c(F)cccc1Cl)C(=O)C1=CC=CN2CCS(=O)(=O)N=C12	nt	nt	nt	i	nt	nt	nt	nt
COc1cc(OC)c(OC)cc1/C=C1/Cc2ccccc2C1=O	i	i	i	i	i	28%*	-0.98	-2
